{"source": "PubChem BioAssay AID504912", "about": "(The Scripps Research Institute Molecular Screening Center, 2011)", "note": "Some of the results follow. A number with no mark means an inactive call. No rule for the calls is given here.", "data": [{"assay": "OPRM1-OPRD1 heterodimer inverse agonism – cell-based, luminescence, counter-screen for HTR5A inverse agonist project (AID 504912);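 also: 0% = cells with DMSO and 100% = wells without cells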", "details": "U2OS counter-screen cells, complementation luminescence; at 9.3 µM; stronger effect = higher value", "units": {"inhibition": "%"}, "values": [{"smiles": "O=c1ccc2c(-c3ccccc3S(=O)(=O)O)c3ccc(O)c(O)c3oc-2c1O", "inhibition": -10.2}, {"smiles": "CCOC(=O)NC(=O)C(=CNc1cccc(OC)c1)C(=O)NC(=O)OCC", "inhibition": -172}, {"smiles": "Cc1cc(C)n(-c2ccc(Cl)c(C(=O)O)n2)n1", "inhibition": -60.3}, {"smiles": "CCCCCCCCc1c(O)nc(-n2[nH]c(C)c(CCO)c2=O)[nH]c1=O", "inhibition": -29.4}, {"smiles": "O=C(/C=C/c1ccc(Cl)c([N+](=O)[O-])c1)c1ccc(O)cc1", "inhibition": -15.2}, {"smiles": "Cc1noc(C)c1COc1cccc(C(=O)Nc2cccnc2)c1", "inhibition": 3.69}, {"smiles": "COc1ccc(-c2nnc(SC(C)C(=O)NC3CC3)o2)cc1", "note": "(configuration not stated)", "inhibition": -19.6}]}]}
